Laboratory results: PubChem BioAssay (NCI)
About 79,000 compounds went through this panel and 15% of them were active in at least one assay; those are over-represented in the sample as a whole. Values without a mark were called inactive. The source made the active and inactive calls. Rule as the data show it: active = growth inhibition above about 70%; inactive = the rest.

How the values were obtained:
[1] = NCI Yeast Anticancer Drug Screen. Data for the rad50 strain (AID 155);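 also: 0% = growth of vehicle-only cultures of the same strain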; conditions: S. cerevisiae rad50 strain growth inhibition; at 50.0 µM; active compounds read high
Outline: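 Growth of the mutant yeast was measured after compound exposure and referenced to vehicle-treated cultures.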

[2] = NCI Yeast Anticancer Drug Screen. Data for the mec2-1 strain (AID 157); conditions: S. cerevisiae mec2-1 strain, at 50.0 µM, active compounds read high
Outline: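 Mutant yeast (mec2-1) grown with compound; growth inhibition relative to vehicle control reported.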

[3] = NCI Yeast Anticancer Drug Screen. Data for the sgs1 mgt1 strain (AID 161);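 also: 0% = growth of cultures given vehicle only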; conditions: S. cerevisiae sgs1 mgt1 strain, at 50.0 µM, active compounds read high
Outline: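 Growth of a repair-deficient yeast mutant was monitored after compound treatment and expressed as inhibition relative to vehicle-treated cultures.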

[4] = NCI Yeast Anticancer Drug Screen. Data for the cln2 rad14 strain (AID 165);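 also: 0% = growth equal to vehicle treated cultures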; conditions: S. cerevisiae cln2 rad14 strain, at 50.0 µM, active compounds read high
Outline: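 Readout is yeast growth inhibition versus vehicle-treated controls, using a strain with cln2 and rad14 alterations exposed to compound.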

[5] = NCI Yeast Anticancer Drug Screen. Data for the bub3 strain (AID 167); conditions: S. cerevisiae bub3 mutant strain, at 50.0 µM, active compounds read high
Outline: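 Whole-cell yeast assay. The mutant strain was incubated with compounds, and growth inhibition was determined by comparison with vehicle-treated cells.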

[6] = NCI Yeast Anticancer Drug Screen. Data for the mlh1 rad18 strain (AID 175); conditions: S. cerevisiae mlh1 rad18 strain growth inhibition; at 50.0 µM; active compounds read high
Outline: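 Genetically defined yeast (DNA repair-deficient) exposed to compounds; growth inhibition determined relative to vehicle.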

Compound	growth inhibition [1]	growth inhibition [2]	growth inhibition [3]	growth inhibition [4]	growth inhibition [5]	growth inhibition [6]
NC(=O)N/N=C1\CCn2cccc21	-10.8%	1%	-3.25%	-2.2%	1.1%	-5.1%
CN(C)Cc1c[nH]c2nc[nH]c(=O)c12	-1.3%	-31.4%	-31.4%	6%	-9.5%	-16.4%
O=S(=O)(O)c1ccccc1/C=N\N=C\c1ccccc1S(=O)(=O)O	10.8%	1.85%	11.7%	17.4%	-6.4%	12.8%
C=C(C)CCCC(C)C(O)C=O (stereo not drawn)	-8.85%	1.15%	1.55%	1.75%	-5.35%	-12.7%
Cn1ncc2c(=S)[nH]c(=S)[nH]c21	19.4%	-9.25%	2.5%	7.85%	2.3%	1.85%
N#CC1CCCC(CBr)C1 (stereo not drawn)	-24.9%	-43%	-20.5%	-23.7%	-9.05%	-26.7%
Cc1ccc(S(=O)(=O)N/N=C(\C(=O)c2ccccc2)c2ccccc2)cc1	45%	18.2%	39.4%	28.1%	23.6%	36.6%
Cc1ccc(F)c(N)c1	26.8%	-17.2%	24.1%	5.8%	5.75%	27.9%
C1=Cc2ccccc2Nc2ccccc21	-1.9%	-7.35%	-10.8%	1.65%	-11.9%	-23.5%
O=C(O)CSc1n[nH]c(-c2ccccc2)n1	-14.2%	-4.3%	-7.5%	2.55%	2.3%	-9.35%
Clc1ccccc1C=NC1CCCCC1	-5.1%	-12.2%	-0.3%	-1.15%	-5.85%	-3.1%
Nc1ccc(O)cc1	15.2%	7.5%	39%	9.35%	3.45%	14.9%
COc1cc([C@H]2CC(=O)C[C@H](c3cc(OC)c(OC)c(OC)c3)C23C(=O)c2ccccc2C3=O)cc(OC)c1OC	-3%	11.9%	-8.7%	29.5%	0.45%	7%
NC(=S)N/N=C1\CCCCC1C(O)(C(F)(F)Cl)C(F)(F)Cl (stereo not drawn)	-26.2%	-33.8%	-19.1%	-8.9%	-11.5%	-25.2%
CC1=C(/C=C/C(C)=C/C=C/C(C)=C/C=C/C=C(C)/C=C/C=C(\C)C=O)C(C)(C)CCC1	-18.2%	4.85%	-9.4%	-1.4%	4.75%	0.8%
CCC[C@@H]1CCCC[C@H]1C	0.55%	-1.95%	-5.3%	-2.2%	-14.2%	0.5%
NC(=O)NCSCNC(N)=O	-0.7%	-0.2%	-7.35%	8.15%	-2.75%	4.5%
NC(=O)c1nnc2ccc(F)cc2c1N	-35.2%	-37%	-23.2%	-2.55%	-9.35%	-27.2%
C=C(C)CCCCCCCCC	-4.8%	-5.8%	17.6%	1.4%	3%	-3.25%

Compound	growth inhibition [1]	growth inhibition [2]	growth inhibition [3]	growth inhibition [4]	growth inhibition [5]	growth inhibition [6]
CCOC(=O)NC(C)(C)CN(CCO)C(=O)OCC	-5.9%	-3.4%	1.4%	-4.9%	-21.9%	-8.7%
Cc1ccc(OS(=O)Nc2cccc(N)c2)cc1 (stereo not drawn)	-5.35%	-12.1%	-13.9%	-22.1%	-8.4%	-10.3%
O=C1NC(N2CCCCC2)=N/C1=C\c1ccc(Cl)cc1	-7.5%	-7%	2.4%	7.55%	-12.3%	-38.5%
COc1cc(C=O)c(-c2cc(OC)c(OC)cc2C=O)cc1OC	5.9%	-6.65%	-8.8%	0.2%	-12.4%	-2.15%
COc1cc(C2SCC(=O)N2NC(=O)c2ccc(NC(C)=O)cc2)cc(OC)c1OC (stereo not drawn)	-11.8%	-3.95%	-5.2%	6.15%	-12.4%	-12.2%
COC1=C(O)C(=O)N(C)C(=O)C1	20.4%	9.35%	29.2%	0.75%	-14.7%	10.8%
O=[N+]([O-])c1nccn1CCCN=c1c2ccccc2n(O)c2ccccc12	8.9%	-16.4%	-5.85%	-5.8%	-12.7%	-33.4%
N#CCc1ccc(C(C#N)C(=O)CCC(=O)C(C#N)c2ccc(CC#N)cc2)cc1 (stereo not drawn)	11.7%	11.3%	-13.1%	34.1%	-0.3%	22.1%
COC(=O)C(C(=O)c1ccccc1)C(C(=O)C(=O)Nc1ccc(OC)cc1OC)C(=O)C(=O)c1ccc(C)cc1 (stereo not drawn)	-1.3%	10.8%	3.7%	-3.9%	2.85%	19.6%
CCOC(=O)C1=C(O)c2c(OC)ccc(OC)c2C(=O)C1=O	-23.6%	-43.5%	-22.2%	3.65%	-16%	-30%
Oc1ccc(Cl)c2cccnc12	98.9% (active)	99.5% (active)	99.2% (active)	97.8% (active)	99.3% (active)	97.7% (active)
c1ccc(N=NC(N=Nc2ccccc2)=P(c2ccccc2)(c2ccccc2)c2ccccc2)cc1	56.4%	98.7% (active)	53%	64.6%	46.7%	61.9%
CCCCN(CC)NC(=S)Nc1ccccc1	-9.25%	9.7%	-3.3%	-18.4%	17.9%	5.6%
Nc1ncnc2c1ncn2C1CCC(CP(=O)(O)O)C1 (stereo not drawn)	-6.85%	-25.4%	-23.4%	-29.4%	-5.45%	-0.1%
O=P1(c2ccccc2)C(c2ccccc2)=CC=C1c1ccccc1	23.4%	9.8%	18.1%	6.6%	12.3%	31.2%
CC(=O)Nc1nc2nccn2c(=O)[nH]1	-5.7%	-3.1%	-6.5%	-28.3%	-2.4%	2%
COc1ccc(-c2nc(N)nc3c2CN(CCC(=O)O)C3=O)cc1	0.9%	-18.2%	12%	-8.6%	7.45%	3.9%
Fc1cccc(Cl)c1/C=N\N=C1c2ccccc2-c2ccccc21	-8.1%	21.9%	-22.4%	-20.1%	-57.8%	-15.8%
CCN(CC)c1nc(C(N)=O)c([N+](=O)[O-])c(N(CC)CC)n1	-9.7%	-3.4%	14.1%	-14.2%	-17.9%	-0.5%
